Assay results from PubChem BioAssay (NCATS).
Records with an inconclusive call do not appear. Where a call stands in place of a potency, no number is given. Activity calls are given as the source filed them. Unless noted, calls follow the shape of the dose curve; as a rule, active = well fitted curve in the direction sought with a large enough effect; inconclusive = small, poorly fitted or top-dose-only effect, or another doubt; inactive = no such curve, though single readings can be large; an effect the other way counts as inactive or inconclusive.

Assays:
[1] = biological target: Chromobox protein homolog 1 (Homo sapiens) (UniProt P83916); assay: qHTS Validation Assay for Inhibitors of HP1-beta Chromodomain Interactions with Methylated Histone Tails (AID 488953);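 also: loss of AlphaScreen luminescence from HP1-beta binding biotinylated H3K9me3 peptide; series mostly up to about 110 µM; nearly all actives have a fitted effect of over 50% in size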
Procedure, shortened: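 Compounds pinned into a preassembled complex of HP1-beta and trimethyl-K9 histone H3(1-18) biotin peptide (50 nM each; PBS pH 7.4, 0.01% Tween-20). After 30 min, bead-based AlphaScreen detection followed.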

[2] = biological target: Methanococcus maripaludis chaperonin (MmCpn) (UniProt Q6LX38); assay: High-Throughput Screening for Modulators of Cytosolic Chaperonin Activity: MmCpn Primary Screen (AID 488978);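 also: 50 nM MmCpn enzyme hydrolysing 30 µM ATP at 37 °C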
Procedure, shortened: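 ATPase activity of 50 nM MmCpn was assayed with 30 uM ATP, 10 minutes at 37C, after a 5 min compound preincubation at room temperature. ADP production was read as HTRF emission at 590 and 665 nm.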

[3] = Validation screen for small molecules that induce genotoxicity in human embryonic kidney (HEK293T) cells expressing luciferase-tagged ELG1 (AID 493106)
Procedure, shortened: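 In this validation screen, increased ELG1-luciferase signal flags compounds causing genetic stress. HEK293T reporter cells are treated 16 hr (37 °C, 5% CO2), developed with ONE-Glo for 30 min at room temperature, and imaged on a CCD-based reader.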

[4] = biological target: ATPase family AAA domain-containing protein 5 (Homo sapiens) (UniProt Q96QE3); assay: Validation screen for small molecules that inhibit ELG1-dependent DNA repair in human embryonic kidney (HEK293T) cells expressing luciferase-tagged ELG1 (AID 493107);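 also: cells co-treated with the DNA-damaging agent 5-fluorouridine alongside compound; series mostly up to about 46 µM; inhibitors lower the ELG1-luciferase luminescence signal; nearly all actives have a fitted effect of over 70% in size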
Procedure, shortened: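 Compounds reducing 5-fluorouridine-driven ELG1-luciferase signal in HEK293T cells were scored; exposure lasted 16 hr at 37 °C with luminescence detected via ONE-Glo.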

[5] = Nrf2 qHTS screen for inhibitors: Validation (AID 493153; active = well fitted inhibition curve with a large enough effect in the main read-out, with a control signal flat, not every such curve was filed as active); details: Potency: luciferase luminescence; viability change: measured here: cytotoxicity max response
Procedure, shortened: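 In this counterscreened reporter format, each well gives two signals: CellTiter-Fluor fluorescence for cytotoxicity and ARE-luciferase luminescence for Nrf2 function. A549 ARE_Fluc cells in 5% FBS OPTI-MEM were exposed to compound titrations for 18-24 h.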

[6] = qHTS for Inhibitors of Cell Surface uPA Generation: Validation Assay (AID 493164);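 also: RAW 264.7 macrophage cells exposed to compound for 18 h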
Procedure, shortened: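 Compounds are titrated over seven points (2.45 nM–38.3 uM final) onto pre-plated RAW 264.7 cells and incubated for 18 h. Retained intracellular ATP, measured with ATP-Lite, indicates blocked lethal factor entry.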

[7] = biological target: Peptidyl-prolyl cis-trans isomerase NIMA-interacting 1 (Homo sapiens) (UniProt Q13526); assay: qHTS Validation Assay to Find Inhibitors of Pin1 (AID 504536; active = well fitted inhibition curve with a large enough effect in the polarisation, with a control signal flat, not every such curve was filed as active; the % refers to the polarisation)
Procedure, shortened: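 Fluorescence polarization competition: compounds (titration) displace HiFluor-488-labeled Pin1-1b peptide from Pin1 (0.3 uM final) in pH 7.5 HEPES buffer with DTT, 10 min at room temperature; %Activity normalized to no-enzyme wells, curves fitted.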

[8] = biological target: Phosphoglycerate kinase, glycosomal (Trypanosoma brucei brucei) (UniProt P07378); assay: qHTS Validation Assay to Find Inhibitors of Phosphoglycerate Kinase (AID 504547)
Procedure, shortened: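 In TEA buffer (100mM, pH 7.6) containing 5mM MgCl2 and 0.01% Tween-20, the GAPDH-coupled PGK reaction proceeded for 60 minutes at room temperature before a single luminescence reading using Kinase-Glo Plus.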

[9] = biological target: Ubiquitin carboxyl-terminal hydrolase 1 (Homo sapiens) (UniProt O94782); assay: Inhibitors of USP1/UAF1: Pilot qHTS (AID 504865);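 also: rhodamine fluorescence freed from ubiquitin-rhodamine substrate followed over time; top concentration of the series differs between compounds; nearly all actives have a fitted effect of over 35% in size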
Procedure, shortened: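 Deubiquitinase activity followed as kinetic rhodamine fluorescence release from 150 nM Ub-Rho. 1 nM USP1/UAF1 with compound, after 15 min room-temperature preincubation, in HEPES pH 7.8 buffer containing TCEP, EDTA, BSA and Tween-20.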

[10] = biological target: Transient receptor potential cation channel subfamily V member 1 (Homo sapiens) (UniProt Q8NER1); assay: HTS Assay for Compounds that Act as Enhancers of the Vanilloid Receptor 1 (AID 488979)
Procedure, shortened: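 TRPV1-expressing cells loaded with Fluo-8 calcium dye; compounds added and calcium influx read kinetically for 3 min (agonist phase), then capsaicin at EC20 added and read 2 min more for enhancement. Fluorescence ex 480/em 520 nm.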

[11] = biological target: D(1A) dopamine receptor (Homo sapiens) (UniProt P21728); assay: HTS Assay for Allosteric Agonists of the Human D1 Dopamine Receptor: Primary Screen for Agonists (AID 488981)
Procedure, shortened: (§1)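 Tetracycline-induced HEK293 T-REx cells force-coupled to calcium signalling were incubated overnight at 30 C and dye-loaded at room temperature. Calcium flux over 180 s after compound addition flagged agonists; a further 180 s read after EC20 dopamine flagged potentiators.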

[12] = biological target: D(1A) dopamine receptor (Homo sapiens) (UniProt P21728); assay: HTS Assay for Allosteric Agonists of the Human D1 Dopamine Receptor: Primary Screen for Potentiators (AID 488982)
Procedure, shortened: as §1

[13] = biological target: D(1A) dopamine receptor (Homo sapiens) (UniProt P21728); assay: HTS Assay for Allosteric Agonists of the Human D1 Dopamine Receptor: Primary Screen for Antagonists (AID 488983);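 also: calcium flux response to an EC80 dopamine challenge measured with no-wash dye; nearly all actives have a fitted effect of over 65% in size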
Procedure, shortened: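 In this primary screen, compounds are applied to calcium-dye-loaded HEK293 T-REx cells with force-coupled D1 expression induced overnight at 30 C. An EC80 of dopamine follows the 180 s compound phase, and calcium is monitored for a further 180 s.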

[14] = biological target: Thyrotropin-releasing hormone receptor (Homo sapiens) (UniProt P34981); assay: qHTS for Small Molecule Agonists and Allosteric Enhancers of Human TRH Receptor: Validation Screen for Agonists (AID 493127;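 active = calcium activation more than 3 SD above the typical response in the agonist read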;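 also: intracellular calcium rise by fluo-8 fluorescence before TRH EC20 addition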); details: TRH receptor agonist cell assay; at 2 µM; stronger effect = higher value
Procedure, shortened: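 Kinetic fluorescence assay of agonist-induced calcium release: overnight-plated TRHR cells, room-temperature fluo-8 loading, baseline then compound addition with per-second reads.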

[15] = Validation screen for small molecules that induce DNA re-replication in SW480 colon adenocarcinoma cells (AID 504364)
Procedure, shortened: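 Hoechst-stained SW480 nuclei, imaged at 405 nm excitation after 48 hr compound exposure, were counted for elevated DNA content as the re-replication signal.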

[16] = biological target: Thyrotropin receptor (Homo sapiens) (UniProt P16473); assay: qHTS Assay for Antagonists of the Thyroid Stimulating Hormone Receptor (AID 488980); also: series mostly up to about 58 µM
Procedure, shortened: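 Inhibition of cAMP raised by EC80 TSH (4 nM final) was read by HTRF, with lysate cAMP competing against cAMP-d2 for cryptate antibody after 30 min at room temperature. The cells were transfected HEK293 held in phosphodiesterase inhibitor RO 20-1724 at 70 uM.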

[17] = biological target: Galactokinase (Homo sapiens) (UniProt P51570); assay: qHTS Validation Assay for Inhibitors of Human Galactokinase (GALK) (AID 493189)
Procedure, shortened: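 Inhibition was measured as remaining ATP, detected by luciferase luminescence after a 1 h room-temperature reaction. Final conditions: 5 nM GALK, 100 uM galactose, 35 uM ATP, pH 8.0 HEPES buffer.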

[18] = biological target: ATP-dependent 6-phosphofructokinase (Trypanosoma brucei brucei) (UniProt O15648); assay: qHTS Assay to Find Inhibitors of T. brucei phosphofructokinase: hit validation (AID 492961);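 also: luminescence reports ADP formed as PFK phosphorylates fructose-6-phosphate with ATP; series mostly up to about 51 µM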
Procedure, shortened: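 Reaction: 0.1 M triethanolamine pH 8.0, 5 mM MgCl2, F6P 0.5 mM, ATP 0.1 mM, PFK 1.25 nM, 45 min RT. Read-out: ADP-Glo luminescence. Analysis: concentration-response fits, classed by r2 and efficacy.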

[19] = biological target: phosphoglycerate mutase (Leishmania major) (UniProt Q4Q090); assay: qHTS Validation Assay to Find Inhibitors of Phosphoglycerate Mutase (AID 504548); also: series mostly up to about 58 µM
Procedure, shortened: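 Lm PGAM 1.25nM final; 100 mM TEA pH 7.6, 5 mM MgCl2, 0.01% Tween-20; 45 min RT; Kinase-GloPlus, 10 min; end-point luminescence. Enzyme-free wells as negative controls.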

Sequence of Chromobox protein homolog 1 (Homo sapiens) (P83916 whole entry, looked up): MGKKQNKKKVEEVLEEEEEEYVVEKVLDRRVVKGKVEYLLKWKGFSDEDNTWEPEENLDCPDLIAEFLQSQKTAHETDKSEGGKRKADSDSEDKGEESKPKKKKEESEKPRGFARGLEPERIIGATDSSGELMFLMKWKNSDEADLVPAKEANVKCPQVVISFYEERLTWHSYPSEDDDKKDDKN
Sequence of ATP-dependent 6-phosphofructokinase (Trypanosoma brucei brucei) (O15648 whole entry, looked up): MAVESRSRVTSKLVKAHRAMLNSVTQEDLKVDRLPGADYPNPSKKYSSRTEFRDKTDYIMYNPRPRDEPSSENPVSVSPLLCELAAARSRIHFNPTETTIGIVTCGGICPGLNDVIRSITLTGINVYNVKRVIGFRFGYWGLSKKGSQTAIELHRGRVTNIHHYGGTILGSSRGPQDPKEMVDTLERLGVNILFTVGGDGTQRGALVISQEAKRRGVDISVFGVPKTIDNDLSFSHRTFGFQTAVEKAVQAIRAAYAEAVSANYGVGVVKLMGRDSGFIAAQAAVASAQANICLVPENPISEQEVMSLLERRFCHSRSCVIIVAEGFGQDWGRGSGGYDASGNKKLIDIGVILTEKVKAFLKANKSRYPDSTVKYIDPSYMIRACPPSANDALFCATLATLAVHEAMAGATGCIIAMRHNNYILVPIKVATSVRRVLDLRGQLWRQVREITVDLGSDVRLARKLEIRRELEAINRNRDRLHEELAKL
Sequence of D(1A) dopamine receptor (Homo sapiens) (P21728 whole entry, looked up): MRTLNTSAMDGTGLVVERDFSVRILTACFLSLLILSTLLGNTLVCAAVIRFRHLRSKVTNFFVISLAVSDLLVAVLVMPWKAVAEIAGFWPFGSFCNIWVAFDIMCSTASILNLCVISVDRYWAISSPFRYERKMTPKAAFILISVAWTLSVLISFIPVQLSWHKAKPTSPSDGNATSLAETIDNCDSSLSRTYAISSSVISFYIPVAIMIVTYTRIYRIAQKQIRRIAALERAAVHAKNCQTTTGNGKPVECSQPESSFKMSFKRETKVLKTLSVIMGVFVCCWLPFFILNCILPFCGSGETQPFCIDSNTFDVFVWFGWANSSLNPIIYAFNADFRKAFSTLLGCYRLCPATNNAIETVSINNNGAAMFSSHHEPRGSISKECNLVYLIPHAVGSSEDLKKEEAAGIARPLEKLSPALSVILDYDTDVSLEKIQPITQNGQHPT
Sequence of Peptidyl-prolyl cis-trans isomerase NIMA-interacting 1 (Homo sapiens) (Q13526 whole entry, looked up): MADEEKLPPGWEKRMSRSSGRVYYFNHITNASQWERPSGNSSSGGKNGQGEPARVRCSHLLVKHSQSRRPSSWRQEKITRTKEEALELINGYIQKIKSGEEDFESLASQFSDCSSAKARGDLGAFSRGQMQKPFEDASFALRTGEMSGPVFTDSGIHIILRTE
Sequence of Transient receptor potential cation channel subfamily V member 1 (Homo sapiens) (Q8NER1 whole entry, looked up): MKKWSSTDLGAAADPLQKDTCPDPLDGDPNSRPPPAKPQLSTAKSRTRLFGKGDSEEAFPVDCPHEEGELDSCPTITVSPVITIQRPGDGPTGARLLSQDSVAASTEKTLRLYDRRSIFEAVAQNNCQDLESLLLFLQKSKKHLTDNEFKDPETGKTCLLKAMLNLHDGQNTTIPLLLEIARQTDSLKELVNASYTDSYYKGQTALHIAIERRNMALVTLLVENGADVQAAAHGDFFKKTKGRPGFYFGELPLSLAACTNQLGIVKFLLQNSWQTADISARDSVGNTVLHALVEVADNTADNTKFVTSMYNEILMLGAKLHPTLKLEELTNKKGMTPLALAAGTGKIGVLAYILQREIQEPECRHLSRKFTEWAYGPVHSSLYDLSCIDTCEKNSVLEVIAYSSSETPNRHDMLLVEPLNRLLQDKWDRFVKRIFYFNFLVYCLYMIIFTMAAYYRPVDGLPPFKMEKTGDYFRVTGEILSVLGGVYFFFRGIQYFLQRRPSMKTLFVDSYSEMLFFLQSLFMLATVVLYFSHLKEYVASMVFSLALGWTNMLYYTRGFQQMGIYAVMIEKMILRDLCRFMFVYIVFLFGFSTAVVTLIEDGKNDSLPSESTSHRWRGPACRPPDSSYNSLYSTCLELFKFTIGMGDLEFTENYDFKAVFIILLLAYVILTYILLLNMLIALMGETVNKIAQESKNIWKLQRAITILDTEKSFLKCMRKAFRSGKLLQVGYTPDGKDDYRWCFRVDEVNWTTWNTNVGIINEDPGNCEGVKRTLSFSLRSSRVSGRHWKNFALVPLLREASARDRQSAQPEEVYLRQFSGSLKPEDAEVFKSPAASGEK
Sequence of ATPase family AAA domain-containing protein 5 (Homo sapiens) (Q96QE3 whole entry, looked up, the tested form may be a part): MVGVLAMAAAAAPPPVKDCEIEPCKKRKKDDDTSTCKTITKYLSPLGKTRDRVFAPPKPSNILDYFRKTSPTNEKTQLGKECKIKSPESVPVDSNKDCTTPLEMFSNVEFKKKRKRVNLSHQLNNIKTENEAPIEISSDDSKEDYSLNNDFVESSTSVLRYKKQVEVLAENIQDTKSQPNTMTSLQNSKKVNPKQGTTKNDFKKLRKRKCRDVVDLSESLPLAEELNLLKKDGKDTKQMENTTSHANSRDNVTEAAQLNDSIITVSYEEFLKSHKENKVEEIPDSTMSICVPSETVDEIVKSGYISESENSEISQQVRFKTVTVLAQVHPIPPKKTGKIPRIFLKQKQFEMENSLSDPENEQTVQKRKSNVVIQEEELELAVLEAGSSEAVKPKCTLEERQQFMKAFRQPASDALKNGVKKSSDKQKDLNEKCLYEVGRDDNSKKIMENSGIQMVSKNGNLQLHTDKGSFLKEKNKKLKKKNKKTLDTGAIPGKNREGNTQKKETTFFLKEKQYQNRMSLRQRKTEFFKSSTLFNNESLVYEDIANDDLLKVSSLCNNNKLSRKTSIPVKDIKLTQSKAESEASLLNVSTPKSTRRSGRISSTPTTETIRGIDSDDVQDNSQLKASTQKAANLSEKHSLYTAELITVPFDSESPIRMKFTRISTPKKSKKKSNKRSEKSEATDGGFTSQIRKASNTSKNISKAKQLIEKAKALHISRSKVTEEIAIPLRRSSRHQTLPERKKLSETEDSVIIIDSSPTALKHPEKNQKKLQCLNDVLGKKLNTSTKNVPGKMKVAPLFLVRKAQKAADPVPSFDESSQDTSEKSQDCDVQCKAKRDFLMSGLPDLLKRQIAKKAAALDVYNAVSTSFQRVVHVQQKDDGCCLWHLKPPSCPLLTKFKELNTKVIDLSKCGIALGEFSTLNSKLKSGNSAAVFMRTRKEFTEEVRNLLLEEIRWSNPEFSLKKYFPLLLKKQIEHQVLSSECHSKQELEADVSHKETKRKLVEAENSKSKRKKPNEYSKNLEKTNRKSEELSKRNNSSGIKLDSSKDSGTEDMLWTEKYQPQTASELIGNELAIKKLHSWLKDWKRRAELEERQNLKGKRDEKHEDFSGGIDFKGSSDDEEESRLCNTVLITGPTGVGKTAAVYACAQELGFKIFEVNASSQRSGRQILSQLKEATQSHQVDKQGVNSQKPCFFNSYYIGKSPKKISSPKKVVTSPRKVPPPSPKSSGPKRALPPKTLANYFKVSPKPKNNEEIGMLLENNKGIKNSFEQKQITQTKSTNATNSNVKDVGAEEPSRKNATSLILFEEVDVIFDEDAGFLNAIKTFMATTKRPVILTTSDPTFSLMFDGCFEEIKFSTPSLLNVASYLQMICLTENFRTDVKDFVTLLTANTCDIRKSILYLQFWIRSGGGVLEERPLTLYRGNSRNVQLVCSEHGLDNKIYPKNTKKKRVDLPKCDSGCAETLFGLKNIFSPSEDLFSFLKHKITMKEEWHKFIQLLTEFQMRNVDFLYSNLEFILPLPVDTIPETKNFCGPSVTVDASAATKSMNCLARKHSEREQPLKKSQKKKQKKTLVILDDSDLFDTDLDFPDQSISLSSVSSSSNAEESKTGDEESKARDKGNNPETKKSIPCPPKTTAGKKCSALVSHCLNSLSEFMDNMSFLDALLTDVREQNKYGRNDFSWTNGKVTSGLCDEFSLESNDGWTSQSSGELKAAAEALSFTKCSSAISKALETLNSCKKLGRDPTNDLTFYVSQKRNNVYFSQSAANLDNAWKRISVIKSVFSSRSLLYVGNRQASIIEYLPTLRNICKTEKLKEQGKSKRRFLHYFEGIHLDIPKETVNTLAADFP
Sequence of Thyrotropin receptor (Homo sapiens) (P16473 whole entry, looked up): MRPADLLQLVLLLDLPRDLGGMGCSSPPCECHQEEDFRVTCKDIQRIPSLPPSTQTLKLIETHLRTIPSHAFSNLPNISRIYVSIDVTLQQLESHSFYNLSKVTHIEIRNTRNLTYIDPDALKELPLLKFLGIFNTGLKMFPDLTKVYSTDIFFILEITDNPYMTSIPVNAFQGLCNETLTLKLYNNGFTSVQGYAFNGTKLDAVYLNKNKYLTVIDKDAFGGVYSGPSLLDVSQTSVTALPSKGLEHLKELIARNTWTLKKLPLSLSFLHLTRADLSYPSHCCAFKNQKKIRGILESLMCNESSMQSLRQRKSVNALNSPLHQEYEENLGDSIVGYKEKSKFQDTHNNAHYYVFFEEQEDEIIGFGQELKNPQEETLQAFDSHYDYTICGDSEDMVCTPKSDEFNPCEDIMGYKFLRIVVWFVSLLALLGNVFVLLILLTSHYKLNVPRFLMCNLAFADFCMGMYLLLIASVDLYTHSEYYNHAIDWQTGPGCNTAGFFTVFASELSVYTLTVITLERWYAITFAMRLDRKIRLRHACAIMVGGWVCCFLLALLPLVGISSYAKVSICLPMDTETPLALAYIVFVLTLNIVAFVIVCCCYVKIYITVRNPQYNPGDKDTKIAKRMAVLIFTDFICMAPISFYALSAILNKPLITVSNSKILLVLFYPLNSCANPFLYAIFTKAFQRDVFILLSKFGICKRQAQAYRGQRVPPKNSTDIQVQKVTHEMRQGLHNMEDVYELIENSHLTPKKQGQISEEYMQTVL

Compound | Potency [1] | Potency [2] | Potency [3] | outcome [4] | Potency [5] | viability change [5] [%] | outcome [6] | outcome [7] | outcome [8] | Potency [9] | outcome [10] | Potency [11] | outcome [12] | Potency [13] | activation [14] | outcome [15] | outcome [16] | outcome [17] | Potency [18] | outcome [19]
CC(C)(C)[C@]1(O)CCN2C[C@H]3c4ccccc4CCc4cccc(c43)[C@@H]2C1 | inactive | inactive | inactive | inactive | inactive | -7.91 | inactive | inactive | inactive | inactive |  |  |  |  |  |  |  |  |  | 
NC(=O)c1ncn([C@@H]2O[C@H](CO)[C@@H](O)[C@H]2O)n1 | inactive | inactive | inactive | inactive |  |  |  | inactive |  |  | inactive | inactive | inactive | inactive | 0.875% (inactive) | inactive |  |  |  | 
Nc1cc(=O)[nH]c(N)n1 | inactive | inactive | inactive | inactive | inactive | 1.17 | inactive | inactive | inactive | inactive | inactive | inactive | inactive | inactive | 1.31% (inactive) | inactive | inactive | inactive |  | 
N=c1c[n+](N2CCOCC2)[n-]o1 | inactive | inactive | inactive |  | inactive | 0.362 | inactive | inactive | inactive | inactive | inactive | inactive | inactive | inactive | 0.5% (inactive) | inactive | inactive | inactive |  | 
CNC(=O)Oc1ccc2c(c1)[C@]1(C)CCN(C)[C@@H]1N2C | inactive | inactive | inactive | inactive | inactive | 11.7 | inactive | inactive | inactive |  | inactive | inactive | inactive | inactive | 1% (inactive) | inactive | inactive | inactive | inactive | inactive
O=S(=O)(O)NC1CCCCC1 |  |  |  |  |  |  |  |  |  |  |  |  |  |  |  |  |  |  | inactive | 
Cc1cc(N)c2ccccc2[n+]1CCCCCCCCCC[n+]1c(C)cc(N)c2ccccc21 |  | inactive | inactive |  |  |  | inactive | inactive | inactive | inactive | inactive | inactive | inactive |  | 0.812% (inactive) | inactive | inactive | inactive | inactive | 
COC(=O)C1=C(C)NC(C)=C(C(=O)OC)C1c1ccccc1[N+](=O)[O-] |  | inactive |  |  |  |  | inactive | inactive | inactive |  | inactive | inactive |  |  | 0.938% (inactive) | inactive | inactive | inactive |  | 
